Results filed as inconclusive are left out. Values without a mark were called inactive. Calls of active or inactive are those of the source. Calls come from the whole dose curve; as a rule, active = well fitted cell-killing curve with a large enough effect; inconclusive = small, poorly fitted or top-dose-only effect, or effect the other way; inactive = no such curve, though single readings can be large or run the other way.
Potency is the fitted concentration of half-maximal effect.

The nature of one assay: Quantitative High-Throughput drug screen in 47 multiple myeloma cell lines against the NCATS MIPE library collection: H1112_PLB cell viability assay (AID 1918967; note: nearly all actives have a fitted effect of over 30% in size). The conditions noted are these: H1112 myeloma cells viability, ATP luminescence, 48 h; series mostly up to 45.8 µM; viability: at the top concentration. Put shortly:
(§1)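 Myeloma cell lines, 500 cells per well, exposed to MIPE 4.0 library compounds for 48 h at 37C, 5% CO2. Viability from ATP by CellTiter-Glo luminescence; normalised to DMSO (100%) and media-only (0%) wells.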
Take `CCCN[C@H]1CCc2nc(N)sc2C1`: the “viability” value is 122%.

As to `CCN(CC)CCn1c(=O)c(Cc2ccc(OC)cc2)nc2ccccc21`, the “viability” value is 99.3%.

`CNS(=O)(=O)Cc1ccc2[nH]cc(CCN(C)C)c2c1`: the “viability” value was 105%.

Turning to `CCCOc1ccc(C(=O)OCCN(CC)CC)cc1N`, the “viability” value is 103%.

Turning to `CC(C)NCC(O)c1ccc(NS(C)(=O)=O)cc1` (centres undefined), the “viability” value is 132%.

`C[C@@H]1C[C@H]2[C@@H]3CCC4=CC(=O)C=C[C@]4(C)[C@@]3(Cl)[C@@H](O)C[C@]2(C)[C@@]1(OC(=O)c1ccco1)C(=O)CCl`: the Potency is 5.26 µM (active).

On to `O=C(NCC1CN(c2ccc(N3CCOCC3=O)cc2)C(=O)O1)c1ccc(Cl)s1` (centres undefined), for which the “viability” value is 100%.

`CCCCCCNC(=O)n1cc(F)c(=O)[nH]c1=O`: the Potency was 5.26 µM (active).

Consider `Nc1ccc(S(=O)(=O)Nc2ccccn2)cc1`, for which the “viability” value is 93.8%.

As to `O=C(O)C1CCCN(CCC=C(c2ccccc2)c2ccccc2)C1` (centres undefined), the “viability” value is 132%.

For the compound `OC(Cn1cncn1)(Cn1cncn1)c1ccc(F)cc1F`, the “viability” value is 119%.

Take `CCOC(=O)c1ccc(OC(=O)CCCCCN=C(N)N)cc1`: the “viability” value is 108%.

As to `CN(Cc1cc(Br)cc(Br)c1N)C1CCCCC1`, the “viability” value was 110%.

For the compound `COC(=O)Nc1nc2ccc(C(=O)c3ccccc3)cc2[nH]1`, the Potency was 2.64 µM (active).

In the case of `NC(=O)c1cccc(N)c1`, the “viability” value was 102%.

As for `CC(=O)[C@H]1CC[C@H]2[C@@H]3CC=C4C[C@@H](O)CC[C@]4(C)[C@H]3CC[C@]12C`, the “viability” value was 89.4%.

As to `CN(C)CCc1c[nH]c2ccc(CS(=O)(=O)N3CCCC3)cc12`, the “viability” value is 100%.

Turning to `CC(C(=O)O)c1ccc2c(c1)CC(=O)c1ccccc1S2` (centres undefined), the “viability” value is 108%.

In the case of `CCN(C)C(=O)Oc1cccc([C@H](C)N(C)C)c1`, the “viability” value is 106%.

Take `CC[C@H](NC(C)C)[C@H](O)c1ccc(O)c2[nH]c(=O)ccc12`: the “viability” value is 113%.

Take `C[C@@H]1CN(c2c(F)c(N)c3c(=O)c(C(=O)O)cn(C4CC4)c3c2F)C[C@H](C)N1`: the “viability” value is 142% [at 23.2 µM].

For the compound `CC(C)C1CCC(C(=O)N[C@H](Cc2ccccc2)C(=O)O)CC1` (some centres undefined), the “viability” value was 78.8%.

In the case of `CC1=NN(c2ccccc2)C(=O)C1`, the “viability” value was 122%.

With `O=NN(CCCl)C(=O)NC1CCCCC1`, the “viability” value is 112%.

With `CO[C@@H]1[C@@H](OC(N)=O)[C@@H](O)[C@H](Oc2ccc3c(O)c(NC(=O)c4ccc(O)c(CC=C(C)C)c4)c(=O)oc3c2C)OC1(C)C`, the “viability” value was 123%.

Regarding `O=P(O)(O)C(O)(Cc1cccnc1)P(=O)(O)O`, the “viability” value is 121%.

As for `CC1=CC(=O)c2ccccc2C1=O`, the Potency was 20.9 µM (active).

As to `Cc1nnc(C(=O)NC(C)(C)c2nc(C(=O)NCc3ccc(F)cc3)c(O)c(=O)n2C)o1`, the “viability” value is 105%.

Consider `Nc1nc(N)nc(-c2cc(Cl)ccc2Cl)n1`, for which the “viability” value is 105%.

For `CC1=C(C(=O)O)N2C(=O)[C@@H](NC(=O)C(N)c3ccccc3)[C@H]2SC1` (some centres undefined), the “viability” value was 99.1%.

Consider `N[C@@H](Cc1ccc(O)c(O)c1)C(=O)O`, for which the “viability” value is 118%.

Turning to `N[C@@H](C(=O)N[C@@H]1C(=O)N2C(C(=O)O)=C(Cl)CS[C@H]12)c1ccccc1`, the “viability” value is 103%.

On to `CCOC(=O)c1ccc(C#Cc2ccc3c(c2)C(C)(C)CCS3)nc1`, for which the Potency is 20.9 µM (active).

Take `CN1CCCC(n2nc(Cc3ccc(Cl)cc3)c3ccccc3c2=O)CC1` (centres undefined): the Potency was 1.87 µM (active).

Regarding `COc1ncnc(NS(=O)(=O)c2ccc(N)cc2)c1OC`, the “viability” value is 86.6%.

As to `CC(C)Cn1cnc2c(N)nc3ccccc3c21`, the “viability” value was 97.4%.

The next assay is described as follows: Quantitative High-Throughput drug screen in 47 multiple myeloma cell lines against the NCATS MIPE library collection: Karpas25_ECACC cell viability assay (AID 1918968; note: nearly all actives have a fitted effect of over 35% in size). To be noted: Karpas25 myeloma viability, CellTiter-Glo ATP, 48 h; series mostly up to 45.8 µM; viability (% of control): at the top concentration. The gist of the method: as §1
For `CCCN[C@H]1CCc2nc(N)sc2C1`, the Potency was 2.09 µM (active).

Turning to `O=C(NCC1CN(c2ccc(N3CCOCC3=O)cc2)C(=O)O1)c1ccc(Cl)s1` (centres undefined), the Potency was 16.6 µM (active).

`CCCCCCNC(=O)n1cc(F)c(=O)[nH]c1=O`: the Potency was 7.43 µM (active).

Consider `OC(Cn1cncn1)(Cn1cncn1)c1ccc(F)cc1F`, for which the “viability (% of control)” value was 112%.

Take `CCOC(=O)c1ccc(OC(=O)CCCCCN=C(N)N)cc1`: the “viability (% of control)” value was 110%.

On to `COC(=O)Nc1nc2ccc(C(=O)c3ccccc3)cc2[nH]1`, for which the Potency was 3.72 µM (active).

As for `NC(=O)c1cccc(N)c1`, the “viability (% of control)” value is 103%.

Turning to `CC(=O)[C@H]1CC[C@H]2[C@@H]3CC=C4C[C@@H](O)CC[C@]4(C)[C@H]3CC[C@]12C`, the “viability (% of control)” value was 92.4%.

Take `CC(C(=O)O)c1ccc2c(c1)CC(=O)c1ccccc1S2` (centres undefined): the Potency was 18.7 µM (active).

Consider `CCN(C)C(=O)Oc1cccc([C@H](C)N(C)C)c1`, for which the “viability (% of control)” value is 123%.

`C[C@@H]1CN(c2c(F)c(N)c3c(=O)c(C(=O)O)cn(C4CC4)c3c2F)C[C@H](C)N1`: the “viability (% of control)” value is 148% [at 23.2 µM].

In the case of `CO[C@@H]1[C@@H](OC(N)=O)[C@@H](O)[C@H](Oc2ccc3c(O)c(NC(=O)c4ccc(O)c(CC=C(C)C)c4)c(=O)oc3c2C)OC1(C)C`, the Potency was 5.9 µM (active).

Take `CC1=CC(=O)c2ccccc2C1=O`: the Potency is 9.35 µM (active).

In the case of `Cc1nnc(C(=O)NC(C)(C)c2nc(C(=O)NCc3ccc(F)cc3)c(O)c(=O)n2C)o1`, the “viability (% of control)” value was 121%.

In the case of `CC1=C(C(=O)O)N2C(=O)[C@@H](NC(=O)C(N)c3ccccc3)[C@H]2SC1` (some centres undefined), the “viability (% of control)” value was 91.5%.

Turning to `N[C@@H](Cc1ccc(O)c(O)c1)C(=O)O`, the “viability (% of control)” value was 101%.

Turning to `CN1CCCC(n2nc(Cc3ccc(Cl)cc3)c3ccccc3c2=O)CC1` (centres undefined), the Potency is 1.32 µM (active).

In the case of `CC(C)Cn1cnc2c(N)nc3ccccc3c21`, the “viability (% of control)” value was 108%.

For the origin of these results see PubChem BioAssay (NCATS).
